# Data published in the supplement of paper PMC8728848.
# The full list was thinned out, with the strongest signals kept by preference.
# B1: Tim-4 (Mus musculus), Q6U7R4 (protein)
# chain: MSKGLLLLWLVTELWWLYLTPAASEDTIIGFLGQPVTLPCHYLSWSQSRNSMCWGKGSCPNSKCNAELLRTDGTRIISRKSTKYTLLGKVQFGEVSLTISNTNRGDSGVYCCRIEVPGWFNDVKKNVRLELRRATTTKKPTTTTRPTTTPYVTTTTPELLPTTVMTTSVLPTTTPPQTLATTAFSTAVTTCPSTTPGSFSQETTKGSAFTTESETLPASNHSQRSMMTISTDIAVLRPTGSNPGILPSTSQLTTQKTTLTTSESLQKTTKSHQINSRQTILIIACCVGFVLMVLLFLAFLLRGKVTGANCLQRHKRPDNTEDSDSVLNDMSHGRDDEDGIFTL
# B2: RNase 1 (Bos taurus), P61823 (protein)
# chain: MALKSLVLLSLLVLVLLLVRVQPSLGKETAAAKFERQHMDSSTSAASSSNYCNQMMKSRNLTKDRCKPVNTFVHESLADVQAVCSQKNVACKNGQTNCYQSYSTMSITDCRETGSSKYPNCAYKTTQANKHIIVACEGNPYVPVHFDASV
# What was measured:
# Test in all cases: glycan array binding signal (z-score within array); higher = stronger binding
# Details in all cases: glycan notation: IUPAC condensed, linker removed
# [1] = target: Fuc(a1-2)Gal(b1-3)GalNAc
# Summary of the method: (§1)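 Glycan array data came from 3228 arrays in the Consortium for Functional Glycomics database, and only arrays with an available protein sequence were kept. Glycan names were put into IUPAC-condensed notation, and columns mapping to the same glycan were averaged. The binding signal is a within-array Z-score, averaged across arrays of one protein sequence run at different concentrations or buffers and across linkers. A negative Z-score can be read as non-binding.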
# [2] = target: Fuc(a1-2)[Gal(a1-3)]Gal(b1-3)GlcNAc
# Summary of the method: as §1
# [3] = target: Fuc(a1-2)[GalNAc(a1-3)]Gal(b1-4)[Fuc(a1-3)]GlcNAc
# Summary of the method: as §1
# [4] = target: Fuc(a1-3)[Gal(b1-4)]GlcNAc(b1-3)Gal(b1-3)[Fuc(a1-4)]GlcNAc
# Summary of the method: as §1
# [5] = target: Fuc(a1-3)[Gal(b1-4)]GlcNAc(b1-4)Gal(b1-4)[Fuc(a1-3)]GlcNAc
# Summary of the method: as §1
# [6] = target: Fuc(b1-3)GlcNAc
# Summary of the method: as §1
# [7] = target: Gal(a1-3)[Gal(a1-4)]Gal(b1-4)GlcNAc
# Summary of the method: as §1
# [8] = target: Gal(b1-3)[Fuc(a1-4)]GlcNAc(b1-3)Gal(b1-4)[Fuc(a1-3)]GlcNAc
# Summary of the method: as §1
# [9] = target: Gal(b1-4)GalNAc(b1-3)[Fuc(a1-2)]Gal(b1-4)GlcNAc
# Summary of the method: as §1
# [10] = target: Gal(b1-4)GlcNAc(b1-3)Gal(b1-4)GlcNAc(b1-3)Gal(b1-4)GlcNAc
# Summary of the method: as §1
# [11] = target: Gal(b1-4)GlcNAc(b1-3)[Gal(b1-4)GlcNAc(b1-6)]GalNAc
# Summary of the method: as §1
# [12] = target: Gal3S(b1-3)GalNAc
# Summary of the method: as §1
# [13] = target: Gal3S(b1-4)Glc6S
# Summary of the method: as §1
# [14] = target: Gal3S6S(b1-4)GlcNAc
# Summary of the method: as §1
# [15] = target: GalNAc(a1-3)GalNAc
# Summary of the method: as §1
# [16] = target: GlcNAc(a1-3)Gal(b1-4)GlcNAc
# Summary of the method: as §1
# [17] = target: GlcNAc(b1-3)[GlcNAc(b1-4)][GlcNAc(b1-6)]GlcNAc
# Summary of the method: as §1
# [18] = target: Man(a1-2)Man(a1-2)Man(a1-3)[Man(a1-2)Man(a1-3)[Man(a1-2)Man(a1-6)]Man(a1-6)]Man(b1-4)GlcNAc(b1-4)GlcNAc
# Summary of the method: as §1
# [19] = target: Neu5Ac(a2-3)Gal(b1-3)GlcNAc(b1-3)Gal(b1-4)GlcNAc
# Summary of the method: as §1
# [20] = target: Neu5Ac(a2-3)Gal(b1-4)GlcNAc6S
# Summary of the method: as §1
# [21] = target: Neu5Ac(a2-3)[Neu5Ac(a2-6)]GalNAc
# Summary of the method: as §1
# [22] = target: Neu5Ac(a2-8)Neu5Ac(a2-8)Neu5Ac(a2-3)[GalNAc(b1-4)]Gal(b1-4)Glc
# Summary of the method: as §1
# [23] = target: Fuc(a1-2)Gal(b1-3)GalNAc(b1-3)Gal(a1-4)Gal(b1-4)Glc
# Summary of the method: as §1
# [24] = target: Fuc(a1-2)Gal(b1-4)GlcNAc(b1-3)Gal(b1-4)GlcNAc
# Summary of the method: as §1
# [25] = target: Gal(a1-4)Gal(b1-4)Gal
# Summary of the method: as §1
# [26] = target: Gal(a1-4)Gal(b1-4)GalNAc
# Summary of the method: as §1
# [27] = target: Gal(b1-3)GalNAc(b1-3)Gal(b1-4)Glc
# Summary of the method: as §1
# [28] = target: Gal(b1-4)Glc6S
# Summary of the method: as §1
# [29] = target: Gal(b1-4)GlcNAc(b1-3)GalNAc
# Summary of the method: as §1
# [30] = target: Gal6S(b1-4)Glc
# Summary of the method: as §1
# [31] = target: Man(a1-2)Man(a1-2)Man(a1-3)[Man(a1-2)Man(a1-6)[Man(a1-3)]Man(a1-6)]Man(b1-4)GlcNAc(b1-4)GlcNAc
# Summary of the method: as §1
# [32] = target: Man(a1-3)[Man(a1-6)]Man
# Summary of the method: as §1
# [33] = target: Neu5Ac(a2-3)Gal(b1-3)GalNAc6S
# Summary of the method: as §1
# [34] = target: Neu5Ac(a2-3)Gal(b1-4)GlcNAc(b1-3)Gal(b1-4)[Fuc(a1-3)]GlcNAc
# Summary of the method: as §1
# [35] = target: Neu5Ac(a2-3)GalNAc
# Summary of the method: as §1
# [36] = target: Neu5Gc(a2-6)Gal(b1-4)GlcNAc
# Summary of the method: as §1
Binder,glycan array binding signal (z-score) [1],glycan array binding signal (z-score) [2],glycan array binding signal (z-score) [3],glycan array binding signal (z-score) [4],glycan array binding signal (z-score) [5],glycan array binding signal (z-score) [6],glycan array binding signal (z-score) [7],glycan array binding signal (z-score) [8],glycan array binding signal (z-score) [9],glycan array binding signal (z-score) [10],glycan array binding signal (z-score) [11],glycan array binding signal (z-score) [12],glycan array binding signal (z-score) [13],glycan array binding signal (z-score) [14],glycan array binding signal (z-score) [15],glycan array binding signal (z-score) [16],glycan array binding signal (z-score) [17],glycan array binding signal (z-score) [18],glycan array binding signal (z-score) [19],glycan array binding signal (z-score) [20],glycan array binding signal (z-score) [21],glycan array binding signal (z-score) [22],glycan array binding signal (z-score) [23],glycan array binding signal (z-score) [24],glycan array binding signal (z-score) [25],glycan array binding signal (z-score) [26],glycan array binding signal (z-score) [27],glycan array binding signal (z-score) [28],glycan array binding signal (z-score) [29],glycan array binding signal (z-score) [30],glycan array binding signal (z-score) [31],glycan array binding signal (z-score) [32],glycan array binding signal (z-score) [33],glycan array binding signal (z-score) [34],glycan array binding signal (z-score) [35],glycan array binding signal (z-score) [36]
B1,-0.114,0.285,0.089,0.006,-0.188,-0.139,-0.083,-0.25,-0.661,-0.396,-0.345,2.34,1.82,1.9,-0.157,-0.514,1.75,0.032,-0.953,-0.51,-0.437,1.32,–,–,–,–,–,–,–,–,–,–,–,–,–,–
B2,-0.157,–,–,–,–,–,–,–,–,–,–,–,–,–,–,–,–,–,–,–,–,–,1.93,-0.225,7.93,8.87,0.641,-0.14,-0.22,-0.073,-0.153,-0.147,-0.195,-0.22,-0.24,-0.201
